Reference: PubChem BioAssay
Activity calls are given as the source filed them. Cut-off read from the data, not from the text of the source, unless noted: active = inhibition above about 80%; inactive = the rest.

Experiments:
[1] = UWB1.289 ovarian carcinoma cell growth inhibition, synergistic combos for chromothripsis tumors, BGB or cisplatin combos (AID 1671456); conditions: UWB1.289 ovarian carcinoma cells, stronger effect = higher value;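 note: cells exposed to compound for four days; 0% = vehicle DMSO and 100% = killing by high DMSO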
[2] = LFS_MB_2R medulloblastoma cell growth inhibition, synergistic combos for chromothripsis tumors, cisplatin combos (AID 1671457); conditions: LFS_MB_2R medulloblastoma cells, stronger effect = higher value;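 note: cells exposed to compound for four days before readout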
[3] = MDA-MB-436 breast carcinoma cell growth inhibition, synergistic combos for chromothripsis tumors, BGB or cisplatin combos (AID 1671458; call rule not given here;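 note: cells exposed for 96 hours; 0% = vehicle DMSO and 100% = killing by high DMSO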); conditions: MDA-MB-436 breast carcinoma growth inhibition, drug combinations, stronger effect = higher value
[4] = UWB1.289_BRCA1 ovarian cancer growth, cell-based, BGB or cisplatin combinations (AID 1671459); conditions: UWB1.289 BRCA1 ovarian carcinoma, drug combinations, stronger effect = higher value
[5] = human astrocyte viability loss, single and combined drugs, cytotoxicity control for chromothriptic childhood tumor combination screen, cell-based, BGB or cisplatin IC20 combos (AID 1671460); conditions: Human astrocytes, drug combinations, stronger effect = higher value;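 note: cells exposed to compounds for 96 hours before viability readout; 0% = vehicle and 100% = killing control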
[6] = growth inhibition of BT084 medulloblastoma cells, cell-based, ICGC_MB145, cisplatin and BGB IC40 combos (AID 1671461); conditions: drug combinations, stronger effect = higher value;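 note: cells exposed to drugs for 96 hours; 0% = vehicle DMSO and 100% = high DMSO full killing control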
[7] = growth inhibition of RCMB18 medulloblastoma cells, cell-based, cisplatin and BGB IC40 combos (AID 1671462); conditions: stronger effect = higher value;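 note: cells exposed to compound for four days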
[8] = growth inhibition of CRL1545 osteosarcoma cells, cell-based, cisplatin and BGB IC20 combos (AID 1671464); conditions: stronger effect = higher value;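 note: cells exposed to compound for 96 hours before readout; 0% = vehicle DMSO and 100% = high DMSO killing control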
[9] = test system: F380Y; assay: modulators of BK channel variants, profiling panel, selectivity assay, cell-based, U2OS BacMam, thallium flux, beta subunits (AID 1259406;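 active = thallium flux through the channel raised or lowered by more than 3 SD from vehicle-only wells, actives on both sides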;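 note: initial slope of Thallos dye fluorescence rise after thallium is added; log ratio against the mean of 0.3% DMSO vehicle wells on the same plate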); conditions: at 30 µM
[10] = test system: F380Y/beta1; assay: as above; conditions: at 30 µM
[11] = measured here: inhibition with BGB combination, at 0.05 µM
[12] = measured here: inhibition with cisplatin combination, at 0.05 µM
[13] = measured here: combination with cisplatin, at 0.5 µM
[14] = measured here: combination with cisplatin, at 5 µM
[15] = measured here: BGB combination, at 0.5 µM
[16] = measured here: BGB combination, at 5 µM
[17] = measured here: cisplatin combination, at 0.5 µM
[18] = measured here: cisplatin combination, at 5 µM
[19] = BGB combination, concentration series, at 5 µM
[20] = cisplatin combination, concentration series, at 5 µM
[21] = measured here: combo with BGB IC20, at 0.5 µM
[22] = measured here: combo with cisplatin IC20, at 0.5 µM
[23] = cisplatin combination, at 0.5 µM
[24] = measured here: BGB IC40 combination 0.05 uM, at 0.05 µM
[25] = measured here: BGB IC40 combination, at 0.05 µM
[26] = measured here: with BGB IC20 combination, at 0.5 µM
[27] = measured here: with cisplatin IC20 combination, at 0.5 µM

## O=C(O)P(=O)(O)O
[1]; at 0.5 µM
  inhibition: -11.3% (inactive)
[1]; [11]
  inhibition: -27.2%
[1]; [12]
  inhibition: -24%
[2]; at 0.5 µM
  inhibition: -19.3% (inactive)
[2]; [13]
  inhibition: -14.2%
[2]; [14]
  inhibition: -18.5%
[3]; at 0.5 µM
  inhibition: -30.5% (inactive)
[3]; [15]
  inhibition: -34.2%
[3]; [16]
  inhibition: -30.6%
[3]; [17]
  inhibition: -45.7%
[3]; [18]
  inhibition: -24.2%
[4]; [19]
  inhibition: -19.2%
[4]; at 0.5 µM
  inhibition: -15.7% (inactive)
[4]; [20]
  inhibition: -10.9%
[5]; at 0.5 µM
  inhibition: 0.14% (inactive)
[5]; [21]
  inhibition: 1.18%
[5]; [22]
  inhibition: -8.98%
[6]; at 0.5 µM
  inhibition: -21.4% (inactive)
[6]; [23]
  inhibition: -13.9%
[6]; cisplatin combination, at 5 µM
  inhibition: -72.5%
[6]; [24]
  inhibition: 11.4%
[6]; single agent, at 5 µM
  inhibition: -13.1%
[7]; at 0.5 µM
  inhibition: -28.6% (inactive)
[7]; cisplatin combo, at 5 µM
  inhibition: -9.59%
[7]; [25]
  inhibition: -13.4%
[7]; [13]
  inhibition: -44.4%
[7]; single agent, at 5 µM
  inhibition: -27.5%
[8]; at 0.5 µM
  inhibition: -83.7% (inactive)
[8]; [26]
  inhibition: -15.5%
[8]; [27]
  inhibition: -118%
[8]; single agent, at 0.05 µM
  inhibition: -51.7%
[8]; single agent, at 5 µM
  inhibition: -82.1%

## O=c1oc2c(O)c(O)cc3c(=O)oc4c(O)c(O)cc1c4c23
[1]; at 0.5 µM
  inhibition: -3.64% (inactive)
[1]; [11]
  inhibition: -22.8%
[1]; [12]
  inhibition: -16.6%
[2]; at 0.5 µM
  inhibition: -23% (inactive)
[2]; [13]
  inhibition: -27.7%
[2]; [14]
  inhibition: -17%
[3]; at 0.5 µM
  inhibition: -9.5% (inactive)
[3]; [15]
  inhibition: -12.3%
[3]; [16]
  inhibition: -25.4%
[3]; [17]
  inhibition: -5.2%
[3]; [18]
  inhibition: -11.4%
[4]; [19]
  inhibition: 12.5%
[4]; at 0.5 µM
  inhibition: -1.72% (inactive)
[4]; [20]
  inhibition: 19.2%
[5]; at 0.5 µM
  inhibition: 10.8% (inactive)
[5]; [21]
  inhibition: 0.281%
[5]; [22]
  inhibition: 16.2%
[6]; at 0.5 µM
  inhibition: -21.3% (inactive)
[6]; [23]
  inhibition: -17.9%
[6]; cisplatin combination, at 5 µM
  inhibition: -19.7%
[6]; [24]
  inhibition: 1.07%
[6]; single agent, at 5 µM
  inhibition: -27.1%
[7]; at 0.5 µM
  inhibition: -15.5% (inactive)
[7]; cisplatin combo, at 5 µM
  inhibition: 10.7%
[7]; [25]
  inhibition: -24.9%
[7]; [13]
  inhibition: 18.1%
[7]; single agent, at 5 µM
  inhibition: -30.9%
[8]; at 0.5 µM
  inhibition: -12.1% (inactive)
[8]; [26]
  inhibition: 3.22%
[8]; [27]
  inhibition: -19.8%
[8]; single agent, at 0.05 µM
  inhibition: -16%
[8]; single agent, at 5 µM
  inhibition: 12.2%

## CCc1c(C)[nH]c2c1C(=O)C(CN1CCOCC1)CC2 (centres undefined)
[9]
  log fold change Tl+ flux: 0.0409 (inactive)
[10]
  log fold change Tl+ flux: 0.015 (inactive)

## Nc1nc(=S)c2[nH]cnc2[nH]1
[1]; at 0.5 µM
  inhibition: 63.1% (inactive)
[1]; [11]
  inhibition: -17.4%
[1]; [12]
  inhibition: -1.37%
[2]; at 0.5 µM
  inhibition: -15.5% (inactive)
[2]; [13]
  inhibition: -18.2%
[2]; [14]
  inhibition: -6.5%
[3]; at 0.5 µM
  inhibition: 15.1% (inactive)
[3]; [15]
  inhibition: 4.09%
[3]; [16]
  inhibition: 52.8%
[3]; [17]
  inhibition: 11.9%
[3]; [18]
  inhibition: 66.7%
[4]; [19]
  inhibition: 113%
[4]; at 0.5 µM
  inhibition: 63.6% (inactive)
[4]; [20]
  inhibition: 110%
[5]; at 0.5 µM
  inhibition: 4.77% (inactive)
[5]; [21]
  inhibition: -3.14%
[5]; [22]
  inhibition: 8.25%
[6]; at 0.5 µM
  inhibition: -17.7% (inactive)
[6]; [23]
  inhibition: -11.9%
[6]; cisplatin combination, at 5 µM
  inhibition: 0.406%
[6]; [24]
  inhibition: 0.063%
[6]; single agent, at 5 µM
  inhibition: 26.6%
[7]; at 0.5 µM
  inhibition: -16.7% (inactive)
[7]; cisplatin combo, at 5 µM
  inhibition: -5.08%
[7]; [25]
  inhibition: -23.1%
[7]; [13]
  inhibition: 12.6%
[7]; single agent, at 5 µM
  inhibition: -10.3%
[8]; at 0.5 µM
  inhibition: -1.16% (inactive)
[8]; [26]
  inhibition: -1.16%
[8]; [27]
  inhibition: -1.16%
[8]; single agent, at 0.05 µM
  inhibition: -14.2%
[8]; single agent, at 5 µM
  inhibition: 77.7%

## O=c1c(O)c(-c2ccc(O)c(O)c2)oc2cc(O)cc(O)c12
[1]; at 0.5 µM
  inhibition: -3.55% (inactive)
[1]; [11]
  inhibition: -4.11%
[1]; [12]
  inhibition: -12.6%
[2]; at 0.5 µM
  inhibition: 0.78% (inactive)
[2]; [13]
  inhibition: 12%
[2]; [14]
  inhibition: 15.1%
[3]; at 0.5 µM
  inhibition: 0.09% (inactive)
[3]; [15]
  inhibition: -0.722%
[3]; [16]
  inhibition: 15.2%
[3]; [17]
  inhibition: -5.24%
[3]; [18]
  inhibition: 12.3%
[4]; [19]
  inhibition: 2.88%
[4]; at 0.5 µM
  inhibition: -10.1% (inactive)
[4]; [20]
  inhibition: 11.4%
[5]; at 0.5 µM
  inhibition: -9.12% (inactive)
[5]; [21]
  inhibition: -6.54%
[5]; [22]
  inhibition: -19%
[6]; at 0.5 µM
  inhibition: 11.1% (inactive)
[6]; [23]
  inhibition: -4.44%
[6]; cisplatin combination, at 5 µM
  inhibition: -18.7%
[6]; [24]
  inhibition: 37.6%
[6]; single agent, at 5 µM
  inhibition: -1.38%
[7]; at 0.5 µM
  inhibition: 8.96% (inactive)
[7]; cisplatin combo, at 5 µM
  inhibition: -16.5%
[7]; [25]
  inhibition: 7.33%
[7]; [13]
  inhibition: 6.44%
[7]; single agent, at 5 µM
  inhibition: 2.31%
[8]; at 0.5 µM
  inhibition: -39.9% (inactive)
[8]; [26]
  inhibition: -11.9%
[8]; [27]
  inhibition: -53.9%
[8]; single agent, at 0.05 µM
  inhibition: 57.4%
[8]; single agent, at 5 µM
  inhibition: 8.34%

## Cc1ccnc2c1NC(=O)c1cccnc1N2C1CC1
[1]; at 0.5 µM
  inhibition: -0.21% (inactive)
[1]; [11]
  inhibition: -23.1%
[1]; [12]
  inhibition: -13.9%
[2]; at 0.5 µM
  inhibition: -7.48% (inactive)
[2]; [13]
  inhibition: 3.86%
[2]; [14]
  inhibition: -37.6%
[3]; at 0.5 µM
  inhibition: -22.8% (inactive)
[3]; [15]
  inhibition: -19.7%
[3]; [16]
  inhibition: -27%
[3]; [17]
  inhibition: -29.5%
[3]; [18]
  inhibition: -14.1%
[4]; [19]
  inhibition: -12.7%
[4]; at 0.5 µM
  inhibition: -12.9% (inactive)
[4]; [20]
  inhibition: -3.3%
[5]; at 0.5 µM
  inhibition: -5.51% (inactive)
[5]; [21]
  inhibition: -5.33%
[5]; [22]
  inhibition: 4.46%
[6]; at 0.5 µM
  inhibition: -28.8% (inactive)
[6]; [23]
  inhibition: -7.59%
[6]; cisplatin combination, at 5 µM
  inhibition: -3.69%
[6]; [24]
  inhibition: -12.5%
[6]; single agent, at 5 µM
  inhibition: -22.7%
[7]; at 0.5 µM
  inhibition: -8.82% (inactive)
[7]; cisplatin combo, at 5 µM
  inhibition: 24.6%
[7]; [25]
  inhibition: -2.75%
[7]; [13]
  inhibition: 5.5%
[7]; single agent, at 5 µM
  inhibition: -19.9%
[8]; at 0.5 µM
  inhibition: -10.3% (inactive)
[8]; [26]
  inhibition: -9.73%
[8]; [27]
  inhibition: -13%
[8]; single agent, at 0.05 µM
  inhibition: -39.8%
[8]; single agent, at 5 µM
  inhibition: 1.39%
[9]
  log fold change Tl+ flux: -0.00202 (inactive)
[10]
  log fold change Tl+ flux: 0.0188 (inactive)
